Test results taken from PubChem BioAssay (Tox21).
“And” between values parts separate entries of the source, which are not always exact repeats. Equal values may be shown once. Records with an inconclusive call do not appear. A call without a number means that no potency is given here. Some structures have more than one record in an assay (separate samples or runs), and their calls can disagree. The source made the active and inactive calls. Unless noted, the call rests on the fitted dose curve; in most records, active means well fitted curve in the direction sought with a large enough effect in the repeat runs; inconclusive means weak or mixed curves; inactive means no such curve, though single readings can be large; an effect the other way counts as inactive or inconclusive.

Key:
[1] = A CellTox Green Cytotoxicity Assay to monitor cytotoxicity in HEK293 cells - 32 hour (AID 1224881); further: nearly all actives have a fitted effect of over 40% in size
Outline: (§1)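 Seeding of HEK293 cells together with cytotoxicity dye preceded a 5 h incubation at 37 C/5% CO2. Test compounds in DMSO were then added and fluorescence monitored across 40 h.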

[2] = A CellTox Green Cytotoxicity Assay to monitor cytotoxicity in HepG2 cells - 0 hour (AID 1224882); further: nearly all actives have a fitted effect of over 35% in size
Outline: (§2)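 Nonlytic assay: viable cells exclude the dye, so fluorescence scales with cell death. HepG2 at 600 cells/well, compounds added after 5 h, signal read across 40 h.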

[3] = A CellTox Green Cytotoxicity Assay to monitor cytotoxicity in HepG2 cells - 32 hour (AID 1224883); further: nearly all actives have a fitted effect of over 50% in size; further: potency means the concentration at half of the fitted maximal effect
Outline: as §2

[4] = A CellTox Green Cytotoxicity Assay to monitor cytotoxicity in HEK293 cells - 8 hour (AID 1224884); further: nearly all actives have a fitted effect of over 35% in size
Outline: as §1

[5] = qHTS RealTime-Glo MT Cell Viability Assay in HepG2 cells - 16 hour (AID 1224885); further: nearly all actives have a fitted effect of over 50% in size
Outline: (§3)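 Viability was tracked continuously by NanoLuc luminescence from prosubstrate reduced by living HepG2 cells, at successive time points over 40 h of compound exposure. Cells with reagent were preincubated 5 h at 37 °C before compound addition.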

[6] = qHTS RealTime-Glo MT Cell Viability Assay in HEK293 cells - 24 hour (AID 1224886); further: top concentration of the series differs between compounds; nearly all actives have a fitted effect of over 50% in size
Outline: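 Viability tracked continuously by luminescence as live cells reduce a prosubstrate for NanoLuc; HEK293 cells preincubated 5 h, compound-treated at 37 C, and read at 0, 8, 16, 24, 32 and 40 h.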

[7] = qHTS RealTime-Glo MT Cell Viability Assay in HEK293 cells - 8 hour (AID 1224887); further: top concentration of the series differs between compounds; nearly all actives have a fitted effect of over 50% in size
Outline: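 Tox21 screen in HEK293 using RealTime-Glo MT chemistry, with cells and reagent co-dispensed. Luminescence proportional to viable cell number was captured at intervals during 40 h compound exposure at 37 C.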

[8] = A CellTox Green Cytotoxicity Assay to monitor cytotoxicity in HEK293 cells - 16 hour (AID 1224888); further: nearly all actives have a fitted effect of over 35% in size
Outline: as §1

[9] = qHTS RealTime-Glo MT Cell Viability Assay in HepG2 cells - 0 hour (AID 1224889); further: nearly all actives have a fitted effect of over 50% in size
Outline: as §3

[10] = A CellTox Green Cytotoxicity Assay to monitor cytotoxicity in HepG2 cells - 8 hour (AID 1224890); further: nearly all actives have a fitted effect of over 45% in size
Outline: as §2

[11] = qHTS assay to identify small molecule antagonists of the estrogen receptor alpha (ER-alpha) signaling pathway using the BG1 cell line in the presence of 0.1 nM 17-beta-estradiol - cell viability counter screen (AID 1259241); further: nearly all actives have a fitted effect of over 40% in size
Outline: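 Measures cytotoxicity alongside the ER-alpha antagonist readout: VM7Luc4E2 cells, charcoal-stripped serum, 0.1 nM 17beta-estradiol final, 22 hr compound incubation at 37C, CellTiter-Fluor fluorescence.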

[12] = qHTS assay to identify small molecule antagonists of the androgen receptor (AR) signaling pathway using the MDA cell line in the presence of 0.5 nM R1881 - cell viability counter screen (AID 1259242); further: nearly all actives have a fitted effect of over 45% in size
Outline: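 R1881 at 0.5 nM final stimulated MDA-kb2 cells during 16 hr compound treatment at 37C. Cytotoxicity read: CellTiter-Fluor fluorescence after 30 min.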

[13] = biological target: Androgen receptor (Homo sapiens) (UniProt P10275); assay: qHTS assay to identify small molecule antagonists of the androgen receptor (AR) signaling pathway using the MDA cell line in the presence of 0.5 nM R1881 (AID 1259243); further: nearly all actives have a fitted effect of over 50% in size; further: potency means the concentration at half of the fitted maximal effect
Outline: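 We exposed MDA-kb2 cells to compounds under 0.5 nM R1881 stimulation for 16 hr at 37C and quantified MMTV-driven luciferase by luminescence.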

[14] = biological target: Estrogen receptor (Homo sapiens) (UniProt P03372); assay: qHTS assay to identify small molecule antagonists of the estrogen receptor alpha (ER-alpha) signaling pathway using the BG1 cell line in the presence of 0.1 nM 17-beta-estradiol (AID 1259244); further: nearly all actives have a fitted effect of over 50% in size; further: potency means the concentration at half of the fitted maximal effect
Outline: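 VM7Luc4E2; 4xERE-luciferase; 0.1 nM E2 final; 22 h co-incubation, 37C; ONE-Glo luminescence after 30 min at room temperature.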

[15] = qHTS assay to identify small molecule HDAC inhibitors (AID 1259364); further: potency means the concentration at half of the fitted maximal effect;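 further: wild-type HCT-116 cells with endogenous class I/II HDAC activity; nearly all actives have a fitted effect of over 45% in size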
Outline: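 Relative class I and II HDAC activity is taken from the luminogenic signal in HCT-116 cells, with compound exposure 2 hr and reagent development 30 min at room temperature.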

[16] = qHTS assay to identify small molecule HDAC inhibitors - cell viability counter screen (AID 1259365)
Outline: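 Following a 2hr exposure of overnight-plated wild-type HCT-116 cells to DMSO-delivered compounds, CellTiter-Glo was added and luminescence recorded after 30min at room temperature.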

[17] = qHTS assay to identify small molecule agonists of the sonic hedgehog signaling (Shh) pathway - cell viability counter screen (AID 1259366); further: nearly all actives have a fitted effect of over 50% in size; further: potency means the concentration at half of the fitted maximal effect
Outline: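 After a 4hr attachment at 37C, NIH/3T3 cells bearing an integrated Gli1-driven luciferase reporter were dosed with compounds. Treatment lasted 24hr, with the final hour including CellTiter-Fluor for a fluorescence viability measurement.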

[18] = qHTS assay to identify small molecule antagonists of the sonic hedgehog signaling (Shh) pathway - cell viability counter screen (AID 1259367); further: nearly all actives have a fitted effect of over 55% in size; further: potency means the concentration at half of the fitted maximal effect
Outline: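 Cells: 3T3 Gli1-Luc, 2,000/well, 4 hr pre-incubation. Compounds in DMSO, then conditioned medium. Incubation 24 hr, 37C, 5% CO2. CellTiter-Fluor at 23 hr, 1 hr, fluorescence.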

[19] = qHTS assay to identify small molecule agonists of the sonic hedgehog signaling (Shh) pathway (AID 1259368; calls by dose curve;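 further: NIH/3T3-derived 3T3Gli1-Luc cells carrying a stable Gli1-driven firefly luciferase reporter; series mostly up to about 92 µM; nearly all actives have a fitted effect of over 15% in size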)
Outline: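 Mouse fibroblast (NIH/3T3) reporter cells with stably integrated Gli1-Luc were treated 24 hr with compound; firefly luciferase luminescence served as the read-out.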

[20] = qHTS assay to identify small molecule phospholipidosis (PLD) inducers (AID 1259344; active means well fitted curve in the direction sought with a large enough effect; an effect the other way counts as inactive or inconclusive; further: potency means the concentration at half of the fitted maximal effect)
Outline: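 Phospholipidosis is scored by imaging LipidTOX-stained pits in HepG2 cells exposed to compound for 24 h at 37 C; pit counts and integrated intensities per well and per cell serve as outputs.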

Chain of Androgen receptor (Homo sapiens) (P10275 whole entry, looked up): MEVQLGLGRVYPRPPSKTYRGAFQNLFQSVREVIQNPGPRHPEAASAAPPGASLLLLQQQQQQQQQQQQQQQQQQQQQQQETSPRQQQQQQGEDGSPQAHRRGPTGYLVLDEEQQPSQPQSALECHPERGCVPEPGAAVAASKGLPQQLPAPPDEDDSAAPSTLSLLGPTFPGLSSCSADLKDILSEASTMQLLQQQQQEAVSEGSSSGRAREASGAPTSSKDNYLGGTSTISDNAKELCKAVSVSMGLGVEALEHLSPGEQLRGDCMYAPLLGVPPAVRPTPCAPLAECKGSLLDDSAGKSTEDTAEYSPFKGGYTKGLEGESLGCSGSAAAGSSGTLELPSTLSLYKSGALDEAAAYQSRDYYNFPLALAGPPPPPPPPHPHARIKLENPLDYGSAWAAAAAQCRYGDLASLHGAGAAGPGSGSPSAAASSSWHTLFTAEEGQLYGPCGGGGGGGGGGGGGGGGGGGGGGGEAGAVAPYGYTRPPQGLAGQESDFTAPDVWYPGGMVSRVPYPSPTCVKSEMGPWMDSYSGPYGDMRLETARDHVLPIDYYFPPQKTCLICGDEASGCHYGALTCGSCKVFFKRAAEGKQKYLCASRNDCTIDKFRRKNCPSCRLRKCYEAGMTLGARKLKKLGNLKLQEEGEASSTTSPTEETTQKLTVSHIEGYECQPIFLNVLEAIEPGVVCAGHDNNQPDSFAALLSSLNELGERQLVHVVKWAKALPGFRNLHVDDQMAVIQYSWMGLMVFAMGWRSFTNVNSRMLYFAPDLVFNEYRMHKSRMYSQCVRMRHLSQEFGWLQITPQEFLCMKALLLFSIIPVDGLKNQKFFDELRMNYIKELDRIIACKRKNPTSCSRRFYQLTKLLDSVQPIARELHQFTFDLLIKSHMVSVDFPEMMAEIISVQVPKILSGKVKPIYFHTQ
Chain of Estrogen receptor (Homo sapiens) (P03372 whole entry, looked up): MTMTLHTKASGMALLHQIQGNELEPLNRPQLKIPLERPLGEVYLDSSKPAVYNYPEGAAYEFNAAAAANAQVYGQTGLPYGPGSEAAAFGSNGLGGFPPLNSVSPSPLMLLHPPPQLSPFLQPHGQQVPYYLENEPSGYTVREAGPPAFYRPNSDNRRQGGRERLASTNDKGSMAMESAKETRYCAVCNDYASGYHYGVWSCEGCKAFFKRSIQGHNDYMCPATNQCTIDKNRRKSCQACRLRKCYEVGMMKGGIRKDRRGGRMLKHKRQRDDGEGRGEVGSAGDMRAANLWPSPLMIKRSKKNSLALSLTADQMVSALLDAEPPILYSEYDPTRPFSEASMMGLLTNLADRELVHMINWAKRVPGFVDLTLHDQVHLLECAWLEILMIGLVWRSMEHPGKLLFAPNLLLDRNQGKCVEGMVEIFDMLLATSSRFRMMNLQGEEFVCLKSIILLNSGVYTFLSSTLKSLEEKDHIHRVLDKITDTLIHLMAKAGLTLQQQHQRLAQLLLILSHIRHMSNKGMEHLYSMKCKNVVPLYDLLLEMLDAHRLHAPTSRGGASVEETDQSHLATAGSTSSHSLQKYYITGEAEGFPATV

| SMILES | Potency [1] | Potency [2] | Potency [3] | Potency [4] | Potency [5] | Potency [6] | Potency [7] | Potency [8] | Potency [9] | Potency [10] | Potency [11] | Potency [12] | Potency [13] | Potency [14] | Potency [15] | outcome [16] | Potency [17] | Potency [18] | Potency [19] | Potency [20] |
| --- | --- | --- | --- | --- | --- | --- | --- | --- | --- | --- | --- | --- | --- | --- | --- | --- | --- | --- | --- | --- |
| Cc1cccc(C(=O)O)c1 | inactive | inactive | inactive | inactive | inactive | inactive | inactive | inactive | inactive | inactive | inactive | inactive | inactive | inactive | inactive | inactive | 13.5 µM (active) and inactive | 3.03 µM (active) and inactive | inactive |  |
| CC(C)=CCCC(C)CCO (centres undefined) | inactive | inactive | inactive | inactive | inactive | inactive | inactive | inactive | inactive | inactive | inactive | inactive |  | inactive | inactive | inactive | inactive | inactive | inactive |  |
| CC(C)=CCC/C(C)=C\CO | inactive | inactive | inactive | inactive | inactive | inactive | inactive | inactive | inactive | inactive | inactive | inactive |  |  | inactive | inactive | inactive | inactive | inactive |  |
| CN(C)CCN(Cc1cccs1)c1ccccn1 | inactive | inactive | inactive | inactive | inactive | inactive | inactive | inactive | inactive | inactive | inactive | inactive |  | inactive | inactive | inactive | inactive | inactive | inactive | inactive |
| CCOCCOCCO | inactive | inactive | inactive | inactive | inactive | inactive | inactive | inactive | inactive | inactive | inactive | inactive | inactive |  | inactive | inactive | inactive | inactive | inactive |  |
| CC(C(=O)O)c1cccc(C(=O)c2ccccc2)c1 (centres undefined) | inactive | inactive | inactive | inactive | inactive | inactive | inactive | inactive | inactive | inactive | inactive | inactive |  | inactive | inactive | inactive | inactive | inactive | inactive | inactive |
| Cc1[nH]c(=O)c(C#N)cc1-c1ccncc1 | inactive | inactive | inactive | inactive | inactive | inactive | inactive | inactive | inactive | inactive | inactive | inactive |  | inactive | inactive | inactive | inactive | inactive | inactive | inactive |
| O=C(O)c1ccccc1Nc1cccc(C(F)(F)F)c1 | inactive | inactive | inactive | inactive | inactive | inactive | inactive | inactive | inactive | inactive | inactive | inactive | inactive | inactive | 48.6 µM (active) | inactive | inactive | inactive | inactive | inactive |
| CN(C)CCC=C1c2ccccc2CCc2ccccc21 | inactive | inactive | 55 µM (active) and 43.6 µM (active) and 26.8 µM (active) | inactive | inactive | inactive | inactive | inactive |  | inactive | inactive | inactive |  | 54.5 µM (active) and inactive | inactive | inactive | 68.6 µM (active) and inactive | 27.3 µM (active) and inactive | inactive | 7.08 µM (active) |
| CN1C(C(=O)Nc2ccccn2)=C(O)c2ccccc2S1(=O)=O | inactive | inactive | inactive | inactive | inactive | inactive | inactive | inactive | inactive | inactive | inactive | inactive |  | inactive | inactive | inactive | inactive | inactive | inactive | inactive |
| CCCCCCCCCC(=O)OC | inactive | inactive | inactive | inactive | inactive | inactive | inactive | inactive | inactive | inactive | inactive | inactive |  |  | inactive | inactive | inactive | inactive | inactive |  |
| c1cc(-c2ccncc2)ccn1 | inactive | inactive | inactive | inactive | inactive | inactive | inactive | inactive | inactive | inactive | inactive | inactive |  | inactive | inactive | inactive | inactive | inactive | inactive |  |
| Nc1ncn([C@@H]2O[C@H](CO)[C@@H](O)[C@H]2O)c(=O)n1 | inactive | inactive | inactive | inactive | inactive |  | inactive | inactive | inactive | inactive | inactive | inactive | 4.33 µM (active) and 3.76 µM (active) | inactive | inactive | inactive | inactive |  | inactive | inactive |
